# The whole screen tested about 330,000 compounds, of which about 100 (0.03%) were called active. Another 1% or so got no clear call; they are omitted. Shown is part of a subset that was picked to be rich in actives. Values without a mark were called inactive. Calls come from the whole dose curve; as a rule, active = well fitted inhibition curve with a large enough effect; inconclusive = small, poorly fitted or top-dose-only effect; inactive = flat fitted curve, though single readings scatter.
# System: Chaperonin Mm-Cpn (Methanococcus maripaludis)
# Assay: Inhibitors of TCP-1 ring complex (TRiC) of Methanococcus maripaludis (MmCpn): qHTS; note: nearly all actives have a fitted effect of over 80% in size;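 for Potency: enzyme at 25 nM with ATP substrate at 10 µM during the reaction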
# Settings: purified Mm-Cpn ATPase, ADP Transcreener TR-FRET; series mostly up to 76.9 µM; activity, negative = inhibition: at the top concentration
# Text: The eukaryotic chaperonin TRiC (for TCP-1 ring complex) is an essential and conserved chaperone required for the folding and activation of 10-15% of the proteins encoded by the human genome. […] The TRiC complex consist of two stacked 7-9 membered rings, each containing a central cavity. Substrates are folded within the cavity in an ATP-dependent manner. TRiC is a complex of eight different, essential proteins. As each of the genes encoding the eight subunits is essential for cell viability and no protocol has been developed to over-express this enzyme to high levels. That is why several groups studying the TRiC chaperonin have turned to the archaeal homolog of TRiC, Methanococcus maripaludis (Mm-CPN), and have used this enzyme as a model system for the study of the type II chaperonin family. Small molecule inhibitors of the Mm-CPN enzyme would be extremely useful to study the mechanism of chaperonin activity. Importantly, TRiC and Mm-CPN both require ATP hydrolysis for function. Furthermore, the ATP binding sites are highly conserved among these type II chaperonins. This provides us with an easy, well tested and straightforward assay to identify inhibitors of chaperonin activity. The Mm-CPN assay was developed in 1536-well plate format using the HTRF Transcreener ADP assay kit (Cisbio, Bedford, MA). This assay applied the time resolved fluorescence resonance energy transfer (TR-FRET) principle. ATP in the presence of Mm-CPN is converted to ADP + Pi. An antibody labeled with Eu3+-Cryptate specific and bound to ADP labeled with […] (d2) competes with the unlabeled ADP generated by Mm-CPN. The resulting TR-FRET signal is inversely proportional to the concentration of ADP in the sample. In this assay a reduction in TR-FRET signal is observed with ATP turnover. NIH Chemical Genomics Center [NCGC] NIH Molecular Libraries Probe Centers Network [MLPCN] MLPCN Grant: DA030554-01A1 Assay Submitter (PI): Judith Frydman, Stanford University
# Purified Mm-CPN was supplied by the laboratory of Dr. Judith Frydman. Protein samples were stored at -80C as single use aliquots. Protein was thawed in ambient temperature water bath and placed on ice once thawed. Buffer was prepared fresh day of screen. The buffer composition below was used to prepare the working solution of the Mm-CPN protein and ATP substrate. The buffer is comprised of 30 mM TRIS pH 7.4, 100mM KCl, 5mM MgCl2, and 1mM DTT. A final concentration of 25nM Mm-CPN and 10uM ATP per well were used in the screen. Instructions according to the manufacturer were followed for the ADP Transcreener kit. Used 1536 well Greiner white, medium binding (MB), solid bottom plates. Plates were read on the PerkinElmer EnVision plate reader using Excitation = 320 nm and Emission = […], 665 nm. Protocol- 1.Dispense 1.5ul per well of working [Mm-CPN] = 50nM (or 75 ng / well) 2.Spin plate at 1000 rpm for 30 seconds 3.23nl of compound transferred per well 4.Incubate at 37degC for 10 minutes 5.Dispense 1.5ul per well of working [ATP] = 20uM 6.Incubate at 37degC for 30 minutes 7.Dispense 3ul per well of Anti-ADP Cryptate / ADP-d2 mix (prepared as instructed by Cisbio) 8.Incubate at ambient for 30 minutes 9.Read using EnVision
# % is set by controls: 0 for no effect and ±100 for the full control effect; potency is the fitted concentration of half-maximal effect.
Compound,"activity, negative = inhibition",Potency
CCCCN(CCCC)CCC(O)c1cc2c(Cl)cc(Cl)cc2c2cc(C(F)(F)F)ccc12 (centres undefined),-0.59%,–
Cc1ccc(NC2=C(Cl)C(=O)OC2OC(=O)c2ccccc2C)cc1 (centres undefined),-12.6%,–
CC(=O)c1ccc(NC(=O)CCNS(=O)(=O)c2cc(Br)cnc2N)cc1,-0.226%,–
CCCCc1ccc(NC(=O)CN2C(=O)NC(Cc3ccccc3)C2=O)cc1 (centres undefined),-0.0707%,–
CC1CCCCC1NC(=O)CSc1nnc(-c2ccncc2)n1CCCN(C)C (centres undefined),-2.75%,–
Cc1ccc(NS(=O)(=O)c2ccc3c(c2)CC(=O)N3)cc1Cl,-0.241%,–
CC(C)C(NC(=O)c1c(F)cccc1F)C(=O)NCc1ccncc1 (centres undefined),-4.23%,–
O=C(Nc1cccc(C(=O)NC2CC2)c1)c1ccc(F)c(S(=O)(=O)N2CCOCC2)c1,1.05%,–
CCOc1ccc(NC(=O)CN(C)C(=O)c2cccc(S(=O)(=O)N3CCCC3)c2)cc1OCC,2%,–
CC(C)N(C)C(=O)CCc1nnc(CCc2c[nH]c3ccccc23)o1,-2.91%,–
Cc1ccc(C)c(CSc2nc(-c3ccco3)nc3c2c(=O)n(C)c(=O)n3C)c1,2.6%,–
O=C(CCl)Nc1ccc(Sc2ccc(NC(=O)CCl)cc2)cc1,-5.44%,–
Cc1ccc(-n2c(C)cc(/C=C(\C#N)C(=O)NCC3CCCO3)c2C)cc1 (centres undefined),-2.2%,–
Nc1ccccc1C(=O)NC1CCCCNC1=O (centres undefined),1.08%,–
Cc1ccc2[nH]c(=O)c(CN(C)S(=O)(=O)c3cccc4nonc34)cc2c1,-2.84%,–
O=C(CCC(=O)c1ccccc1)NCc1cccc(C(F)(F)F)c1,-0.0071%,–
Cc1nc(-c2ccc(F)cc2)c(CC(=O)Nc2cccc(S(=O)(=O)N3CCOCC3)c2)s1,-1.11%,–
CC(=O)N(C)c1ccc(NC(=O)C(F)(F)F)cc1,0.394%,–
Cn1c(=O)c([N+](=O)[O-])c(Oc2ccccc2)c2ccccc21,-2.22%,–
Nc1ccc(Nc2cc(O)c3ncccc3c2)cc1,-3.06%,–
CCCOC1CCCN(Cc2cn(C)nc2-c2ccccc2F)C1 (centres undefined),-0.377%,–
CC(C)CN(C(=O)c1ccc2c(c1)OCO2)C1CCS(=O)(=O)C1 (centres undefined),0.881%,–
COc1ccc(F)cc1C(=O)COC(=O)c1n[nH]c(=O)c2ccccc12,-0.0952%,–
Cn1c(=O)n(C)c2cc(CNc3ccc(N4CCOCC4)c(C(=O)O)c3)ccc21,-1.23%,–
CCOC(=O)c1ccccc1NC(=O)COC(=O)C(Cc1c[nH]c2ccccc12)NC(C)=O (centres undefined),-1.13%,–
CCc1ccc(Nc2n[n+](-c3ccccc3)c(-c3cccc(Cl)c3Cl)s2)cc1,–,56.2 µM (active)
O=C(O)C1CCN(C(=O)c2cc(F)cc3c2OCOC3)CC1,2.42%,–

Compound,"activity, negative = inhibition",Potency
COc1ccc2c3c(c(=O)oc2c1)C1O[C@](CCCCN2C(=O)c4ccccc4C2=O)(Cc2c1ccc1ccccc21)O3,1.5% [at 15.4 µM],–
Cc1ccc(-n2nc3c(=O)n(C(C)C(=O)NCc4ccc5c(c4)OCO5)nc(C)c3c2C)cc1 (centres undefined),-0.0835%,–
O=C(CSc1nnc(-c2ccncc2)o1)Nc1cccc(Cl)c1,2.25%,–
O=S1(=O)C=C(SCCN2CCCC2)c2ccccc21,0.155%,–
Cc1ccc(C(=O)OCC(=O)Nc2ccc(Cl)cn2)cc1S(=O)(=O)N1CCOCC1,1.87%,–
CC(C)CNC(=O)C(=O)Nc1ccc(N(C)C)cc1,-10.1%,–
Cc1ccc(S(=O)(=O)Nc2ccc3c(c2)C(=O)N([C@H](C)CO)C[C@@H](C)[C@@H](CN(C)C(=O)Nc2cccc4ccccc24)O3)cc1,2.37%,–
CCOc1ccccc1NC(=S)NC(=O)CCc1ccccc1,0.822%,–
CCOC(=O)c1c(CNCc2ccccc2F)c2sc(C)cc2n1C,0.937%,–
CCOC(=O)Cc1csc(SCc2cc(=O)oc3cc(O)ccc23)n1,0.962%,–
COc1ccc2sc(-c3ccccc3OC)c(-c3ccc(OCCN4CCCC4)cc3)c2c1,-12.8%,–
Cc1ccc(NC(=O)Nc2cccnc2)cc1,1.12%,–
CC(=O)Nc1cccc(C(=O)OCN2C(=O)c3ccccc3C2=O)c1,1.86%,–
CCCSC1=C(C#N)C(c2ccccc2C)C(C(=O)OC)C(=O)N1 (centres undefined),0.631%,–
O=S1(=O)CCC(NC(=S)SCc2ccccc2Br)C1 (centres undefined),0.837%,–
CCCN1Cc2cccc(C(=O)Nc3ccc(S(=O)(=O)N4CCCCCC4)cc3)c2C1=O,-4.72%,–
COc1cc(C(c2c(NC(=O)c3ccco3)sc(C)c2C)N2CCOCC2)cc(OC)c1OC (centres undefined),-2.89%,–
CCOC(=O)c1c(N)c(C#N)nn1-c1ccccc1C(=O)OC,-12.9%,–
O=S(=O)(Nc1ccc(Oc2ncccn2)c(Cl)c1)c1ccc(F)cc1,-0.624%,–
C=CCN1C(=O)c2ccc(C(=O)N3CCC(C(=O)OCC)CC3)cc2C1=O,-0.43%,–
CCOC(=O)c1cc(-c2ccc(Cl)s2)nc2c1c(C)nn2C,-7.1%,–
O=C(CN1CCCSc2ccccc21)N1CCN(S(=O)(=O)c2ccccc2)CC1,-5.83%,–
CCOc1ccc(NC(=O)COC(=O)C2CCC(=O)N2)c([N+](=O)[O-])c1 (centres undefined),-2.17%,–
CCOC(=O)NC(=O)C(=CNc1cccc(OC)c1)C(=O)NC(=O)OCC,-0.345%,–
O=C(Nc1ccncc1)c1cc(-c2ccccn2)nc2ccc(Br)cc12,–,44.7 µM (active)
CCCOC1CCCN(C(=O)c2cc(COc3cncc(Cl)c3)on2)C1 (centres undefined),0.635%,–
COc1cc(Br)c(-c2sc(Nc3ccccc3)n[n+]2-c2ccccc2)cc1OC,-8.15%,–
